An excerpt weighted towards active compounds, which were near 27% of everything screened.
CYP2C19 inhib – human CYP2C19 inhibition; P33261; CYP2C19 Supersomes, luciferin-H EGE luminescence, 30 min; inhibition, % at 5 µM; 96,000 tested, 21% active;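 active = CYP2C19 inhibition above a set limit at 5 µM in the primary screen, cut at about 50% in these data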;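 also: plate controls were negative control wells for no effect and 2.5 mM tranylcypromine positive control for full effect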
sEH inh – soluble epoxide hydrolase (human) inhibition; 91,000 tested, 0.34% active; inhibition, % at 2 µM; recombinant human sEH enzymatic activity assay; P34913; in the data active = inhibition above about 80%
CYP2C19 act – activators of human cytochrome P450 2C19; 96,000 tested, under 10 active; P33261; activation factor at 5 µM; recombinant CYP2C19, luciferin-H EGE luminescence; stronger effect = higher value; 0 = fully inhibited enzyme, 1 = untreated enzyme; AID 1025;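 active = activation factor of at least 2 at 5 µM in the primary screen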;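 also: 0 = wells with 2.5 mM tranylcypromine and 1 = vehicle-only wells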
CYP2C9 act – increases human cytochrome P450 2C9 activity. P11712. recombinant CYP2C9, luciferin-H conversion, luminescence; stronger effect = higher value; factor 1 = untreated enzyme, 0 = blocked. activation factor at 5 µM. 96,000 tested, 1.4% active. AID 1024;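 active = activation factor of 2 or more for CYP2C9 at a 5 µM dose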;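 also: 0 = sulfaphenazole-blocked wells and 1 = vehicle-only wells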
Target sequence (P11712 whole entry, looked up): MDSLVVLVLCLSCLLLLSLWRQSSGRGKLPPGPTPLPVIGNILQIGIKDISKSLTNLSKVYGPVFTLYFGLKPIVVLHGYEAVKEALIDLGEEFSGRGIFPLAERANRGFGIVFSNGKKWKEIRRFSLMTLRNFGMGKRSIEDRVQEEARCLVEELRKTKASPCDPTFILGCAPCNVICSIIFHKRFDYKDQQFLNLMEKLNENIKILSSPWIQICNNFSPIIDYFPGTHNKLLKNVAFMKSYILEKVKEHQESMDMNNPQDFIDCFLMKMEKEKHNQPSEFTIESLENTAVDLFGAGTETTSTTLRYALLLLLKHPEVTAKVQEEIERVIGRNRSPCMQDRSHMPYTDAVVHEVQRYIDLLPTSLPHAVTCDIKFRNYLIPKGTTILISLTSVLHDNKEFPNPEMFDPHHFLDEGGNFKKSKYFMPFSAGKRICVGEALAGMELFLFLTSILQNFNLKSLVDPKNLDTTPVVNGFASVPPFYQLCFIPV
sEH activator – soluble epoxide hydrolase (human) activation; P34913; purified human sEH enzymatic activity, activator screen; activation, % at 2 µM; 91,000 tested, 0.04% active; in the data active = activation above about 37%
CYP2C9 inh – human CYP2C9 inhibition. 96,000 tested, 20% active. P11712. inhibition, % at 5 µM. CYP2C9 Supersomes, luciferin-H conversion, luminescence;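 active = blocking of liver enzyme CYP2C9 beyond about 50% at 5 µM, limit read from the data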
* hit, by the source's call; / = not tested or not shown.

SMILES | CYP2C19 inhib | sEH inh | CYP2C19 act | CYP2C9 act | sEH activator | CYP2C9 inh
Cc1cccc(N(C)S(=O)(=O)c2cccc3nsnc23)c1 | 64.2* | / | 0.4 | 1.7 | / | -69.9
Cc1ccc(C)n1-c1sccc1C(=O)O | -1.4 | 5.9 | 1 | 1 | -6.4 | 2.3
CCN(CC)c1ccc(NC(=O)c2ccc(Br)o2)cc1 | 52.3* | / | 0.5 | 1.1 | / | -9.0
Cc1nnc(SCC(=O)Nc2ccc(Cl)cn2)[nH]c1=O | / | 11.5 | / | / | -9.3 | /
COc1cccc(CNC(=O)CCS(=O)(=O)c2cccc3nonc23)c1 | 42.4 | / | 0.6 | 1.2 | / | -18.6
O=C(CCCc1ccccc1)Nc1cccnc1 | 74.9* | 6.5 | 0.3 | 0.5 | -5.2 | 50.3*
CCCNC(=S)Nc1ccc(Oc2ccccc2)cc1 | 67.9* | -4.2 | 0.3 | 0.6 | 5.5 | 42.0
CC(C)C(=O)Nc1cccc(NC(=O)CCN2C(=O)c3ccccc3S2(=O)=O)c1 | 87.0* | 4.4 | 0.1 | 0 | -5.0 | 97.3*
COc1ccc2nc(NC(=O)CSc3nnnn3C3CCCCC3)sc2c1 | 12.8 | 3.1 | 0.9 | 0.9 | -4.3 | 12.7
CCCc1cc(C(=O)NNC(=S)NC(C)c2ccccc2)cs1 (stereo not given) | 81.2* | 4.5 | 0.2 | 0.6 | -3.2 | 43.5
Cn1c(-c2sc3ccccc3c2Cl)n[nH]c1=S | 52.4* | 3.1 | 0.5 | 0.2 | -3.8 | 77.0*
OCCNc1nc(N2CCCC2)nc(N2CCCC2)n1 | / | -1.3 | / | / | 3.7 | /
Cn1c(NC(=O)c2cc(-c3ccc4c(c3)OCO4)nc3ccccc23)cc(=O)n(C)c1=O | 29.7 | -3.4 | 0.7 | 0.3 | 5.5 | 73.1*
Cc1nc2c(C#N)c[nH]n2c(=O)c1Cc1ccccc1 | 12.6 | -10.3 | 0.9 | 0.4 | 10.4 | 63.4*
CCn1nc(NC(=O)c2ccccn2)c2cc3cccc(C)c3nc21 | 1.7 | -14.4 | 1 | 0.9 | 12.8 | 7.4
O=S(=O)(c1cccc(NC(=S)Nc2ccc(Br)cc2Cl)c1)N1CCOCC1 | 28.0 | 13.4 | 0.7 | 0.9 | -13.7 | 14.0
CCOC(=O)c1c(CN2CCCCC2)n(C)c2cc(Br)c(O)cc12 | 71.0* | -7.2 | 0.3 | 0.7 | 4.8 | 25.1
COc1ccc(N=NC2=C(O)CC(C)(C)CC2=O)c(OC)c1 | / | 4.0 | / | / | -7.2 | /
CCOC(=O)Cn1c(=NC(=O)CSC(C)=O)sc2ccccc21 | 39.9 | / | 0.6 | 0.2 | / | 81.0*
Cc1c([C@H]2[C@@H](CC#N)C2(C)C)c2ccccc2n1C | 24.4 | 4.0 | 0.8 | 1 | -0.3 | -1.2
CCC(=O)N1CCCc2cc(S(=O)(=O)N3CCN(C4CCCCC4)CC3)ccc21 | 33.0 | / | 0.7 | 1.1 | / | -5.7
O=c1cc(N2CCc3ccccc3C2)[nH]c(=O)n1Cc1ccc(F)cc1 | / | -27.0 | / | / | 24.5 | /
CCc1ccc2[nH]c(=O)c(CN(Cc3ccccc3)Cc3nnnn3Cc3ccco3)cc2c1 | 11.6 | -10.5 | 0.9 | 0.9 | 9.5 | 5.0
COc1ccc(NC(=O)c2cccs2)cc1 | / | 7.0 | / | / | -1.6 | /
Cc1cc(C)c2c(N)c(C(=O)NCC3CCCCC3)sc2n1 | 6.4 | -6.2 | 0.9 | 0.7 | 6.1 | 26.5
SMILES | CYP2C19 inhib | sEH inh | CYP2C19 act | CYP2C9 act | sEH activator | CYP2C9 inh
CCN(CC)S(=O)(=O)c1csc(C(=O)Nc2ccccn2)c1 | 66.9* | -2.8 | 0.3 | 0.2 | 2.0 | 80.7*
CC(C)c1nc(N2CCOCC2)c(C#N)c2c1CCC2 | 16.2 | -14.7 | 0.8 | 0.8 | 18.6 | 22.1
O=C(C1CCCN(S(=O)(=O)c2cccs2)C1)N1CCN(C2CCCCC2)CC1 (stereo not given) | 14.3 | / | 0.9 | 0.7 | / | 27.9
O=C(CCCOc1ccc(Cl)cc1Cl)Nc1ccncc1 | 99.2* | 8.3 | 0 | 0 | -11.5 | 100.3*
O=c1[nH]n(-c2cccc3cccnc23)c(=O)c2ccccc12 | 39.8 | 0.1 | 0.6 | 1.8 | -1.1 | -79.2
O=C(CSc1nnc2c(n1)[nH]c1ccccc12)Nc1ccc2c(c1)OCO2 | 4.8 | -5.3 | 1 | 0.4 | 3.2 | 64.3*
COc1ccc(CNc2n[nH]c(NCc3ccc(OC)c(OC)c3)n2)cc1OC | -2.6 | -17.4 | 1 | 1 | 14.5 | -0.6
Nc1ccc(-n2ccnc2)cc1 | 57.5* | -2.8 | 0.4 | 0.5 | 3.6 | 51.6*
Cn1c(C(C#N)C(=O)c2sc3ccccc3c2Cl)nc2ccccc21 (stereo not given) | 22.1 | -3.7 | 0.8 | 0.3 | 7.5 | 71.1*
Cc1nnc(SCC(=O)Nc2ccc3c(c2)OCO3)o1 | 0.9 | -7.5 | 1 | 1.1 | 8.9 | -10.3
C=CCn1c(SCC(=O)NCC2CCCO2)nc2scc(-c3ccco3)c2c1=O (stereo not given) | 78.0* | 23.4 | 0.2 | 0.2 | -22.8 | 81.4*
CC(C)OCCCN1C(=O)c2ccccc2C1C(=O)NC1CCCCC1 (stereo not given) | -7.1 | 8.4 | 1.1 | 1 | -9.5 | 0.6
O=C(Nc1ccccn1)C1(c2ccccc2)CCCC1 | 80.9* | -2.9 | 0.2 | 0.4 | 0.9 | 58.9*
CC(C)NC(=O)C(=O)NCCc1ccc(Cl)cc1 | 92.3* | 5.0 | 0.1 | 1 | -4.3 | 2.4
CC(=O)Nc1ccc(S(=O)(=O)N2CCCc3ccccc32)cc1 | 33.5 | 1.7 | 0.7 | 0.6 | 0.9 | 36.3
COC(=O)Cn1cc(C(=O)C2CC2)c2ccccc21 | 16.8 | -0.6 | 0.8 | 0.9 | -1.4 | 6.7
Cc1ccc(C(C)NC(=O)c2ccco2)cc1C (stereo not given) | 48.2 | / | 0.5 | 2.2* | / | -119.9
O=C(COc1cccc2cccnc12)N/N=C1\SCC(=O)N1Cc1ccccc1 | 14.0 | -3.3 | 0.9 | 0.9 | 4.1 | 6.7
COc1ccccc1CNC(=O)c1cccc(N(C)C)c1 | 32.4 | 13.6 | 0.7 | 2.3* | -17.3 | -132.5
CCOC(=O)Cn1cc(/C=N/NC(=O)c2ccc(C#N)cc2F)c2ccccc21 | 22.4 | 11.3 | 0.8 | 0.3 | -10.2 | 74.9*
Cc1cccc(C)c1NC(=O)c1cc2c(=O)c3ccccc3oc2nc1C(F)(F)F | 3.1 | 6.5 | 1 | 0.9 | -4.1 | 10.1
CCCCCOC(=O)C1=C(C)Nc2nnnn2C1c1ccccc1Cl (stereo not given) | 3.9 | -8.4 | 1 | 0.9 | 7.9 | 8.4
CCCCNC(=S)NNC(=O)c1nn(C)cc1Cl | / | 8.0 | / | / | -5.4 | /

Bioassay records deposited in PubChem BioAssay by several laboratories.
